# Only some compounds are listed: those with a hit (about 1.1% of all), similar ones and a draw of the others.
# a7 integrin act – qHTS for Activators of Integrin-Mediated Alleviation for Muscular Dystrophy; alpha7betagal myoblasts, beta-gal FDG fluorescence, 48 h; Potency, µM (top dose mostly 38.3 µM), usual class: activators; actives 0.064% (n = 350,000); note: nearly all actives have a fitted effect of over 60% in size
#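 alpha7betagal+/- myoblasts (passage 13, 250/well) treated 48 h at 37C with compounds at 1:260 dilution of DMSO stock. Lysed, then beta-galactosidase activity read as FDG fluorescence (ex 480/em 540) after 30 min, with pre-read for autofluorescence.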
# gsp antag – qHTS for Antagonists of gsp, the Etiologic Mutation Responsible for Fibrous Dysplasia/McCune-Albright Syndrome: qHTS; gsp-mutant cells, cAMP HTRF, 30 min; Potency, µM (titrated, usually from 76.9 µM), most hits filed as inhibitors; actives 0.4% (n = 340,000); calls by dose curve; cell line not stated here;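 note: intracellular cAMP measured with PDE inhibitor Ro 20-1724 present during compound exposure; nearly all actives have a fitted effect of over 65% in size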
#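 Measurement of cellular cAMP by homogeneous time-resolved fluorescence following a 30 min compound exposure at 37C. The PDE inhibitor […] was present throughout; the assay buffer was DPBS with 0.05% BSA and 0.005% Tween 20.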
# RXFP1 ag – qHTS Assay for Agonists of the Relaxin Receptor RXFP1 | HEK293T-RXFP1 cAMP TR-FRET, 30 min; response scale: percent of porcine relaxin response, buffer zero | Potency, µM (doses to about 57.5 µM), usual class: activators | actives 0.3% (n = 370,000) | AID 2676, 2010; note: nearly all actives have a fitted effect of over 60% in size
# Target sequence (Q9HBX9 whole entry, looked up): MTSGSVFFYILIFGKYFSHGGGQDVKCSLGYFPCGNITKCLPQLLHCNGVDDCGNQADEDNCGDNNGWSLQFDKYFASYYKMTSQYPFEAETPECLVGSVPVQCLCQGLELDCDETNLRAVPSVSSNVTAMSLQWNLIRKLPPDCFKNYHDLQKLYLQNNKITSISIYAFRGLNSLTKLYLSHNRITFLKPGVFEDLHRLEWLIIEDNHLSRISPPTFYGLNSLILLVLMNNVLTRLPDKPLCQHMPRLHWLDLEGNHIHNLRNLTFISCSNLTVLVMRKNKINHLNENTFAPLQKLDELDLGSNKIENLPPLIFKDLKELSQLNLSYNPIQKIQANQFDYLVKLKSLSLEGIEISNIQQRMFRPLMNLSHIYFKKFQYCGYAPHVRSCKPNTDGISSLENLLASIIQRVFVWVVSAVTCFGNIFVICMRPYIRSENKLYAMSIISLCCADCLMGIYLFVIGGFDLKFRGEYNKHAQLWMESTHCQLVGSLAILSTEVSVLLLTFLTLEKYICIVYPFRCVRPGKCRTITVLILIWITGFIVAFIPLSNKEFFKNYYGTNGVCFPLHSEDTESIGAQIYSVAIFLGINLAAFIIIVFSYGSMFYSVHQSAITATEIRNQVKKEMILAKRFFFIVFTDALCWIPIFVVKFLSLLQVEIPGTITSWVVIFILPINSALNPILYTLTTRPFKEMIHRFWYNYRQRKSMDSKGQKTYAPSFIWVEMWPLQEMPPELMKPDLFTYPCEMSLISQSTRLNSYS
#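 cAMP rise read by TR-FRET after 30 min, 37C compound exposure (up to 58 uM) in RXFP1-transfected HEK293 cells with Ro 20174 present. EC50 from Hill-equation fits, with 29 nM porcine relaxin as 100% and buffer as basal.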
# RXFP1 antag – qHTS Assay for Antagonists of the Relaxin Receptor RXFP1. Relaxin receptor 1 (Homo sapiens), Q9HBX9. HEK293-RXFP1, relaxin-stimulated cAMP HTRF, 30 min; active compounds read low. activity change, negative = inhibition, % at 57.5 µM. actives 0.59% (n = 350,000);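 active = activity change of -60% or lower, but not beyond a set lower limit; inconclusive = change between -60% and -40%, or beyond the set limit; inactive = change above -40%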
# gsp agonist – qHTS for Agonist of gsp, the Etiologic Mutation Responsible for Fibrous Dysplasia/McCune-Albright Syndrome: qHTS | gsp mutant cells, cAMP HTRF, 30 min | actives 0.13% (n = 340,000) | Potency, µM (titrated, usually from 76.9 µM), usual class: activators | AID 624287, 2012; active = well fitted activation curve with a large enough effect; inconclusive = small, poorly fitted or top-dose-only effect, or another doubt; inactive = no such curve, though single readings can be large or run the other way; cell line not stated here;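 note: phosphodiesterase inhibitor Ro 20-1724 added with compounds to block cAMP breakdown; nearly all actives have a fitted effect of over 60% in size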
#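 Cells in DMEM/10% FBS with G418 were pretreated with compounds in DMSO plus […] (300 uM stock) for 30 min at 37C. cAMP was measured by HTRF (cAMP-d2 plus anti-cAMP antibody-K) after 30 min at room temperature.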
# ASM inhibitor – Inhibitors of Secretory Acid Sphingomyelinase (S-ASM): qHTS; AID 504937, 2011; actives 0.006% (n = 340,000); Potency, µM (doses to about 57.5 µM), usual class: inhibitors; placental ASM, HMU-PC fluorogenic substrate, 60 min; Sphingomyelin phosphodiesterase (Homo sapiens), P17405
#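 qHTS format. ASM enzyme prepared from human placenta hydrolyses the fluorogenic substrate HMU-PC0 (9 uM final) over 60 min at 37 °C after a 10 min compound preincubation.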
# Numbers stand for hits; . = inactive; ? = inconclusive; / = no result given; [ ] = dose if it differs, or a comment. Unless noted, calls come from the whole dose curve; as a rule, active = well fitted curve in the direction sought with a large enough effect; inconclusive = small, poorly fitted or top-dose-only effect, or another doubt; inactive = no such curve, though single readings can be large; an effect the other way counts as inactive or inconclusive.
SMILES,a7 integrin act,gsp antag,RXFP1 ag,RXFP1 antag,gsp agonist,ASM inhibitor
CCOC(=O)c1c(NC(=O)c2ccc(S(=O)(=O)N3CCC(C)CC3)cc2)sc2c1CCN(C)C2,/,/,.,-63,/,/
O=C(C1CCCCC1)N1C[C@H](n2cc(C3CC3)nn2)[C@@H](O)C[C@@H]1c1ccccc1,.,/,/,.,.,/
Cc1ccc(C)c(NC(=O)CN2C(=O)c3cccnc3Oc3ccc(C)cc32)c1,/,/,.,.,/,/
CC(C)(C)c1csc(NNC(=O)c2ccc(Cl)cc2)n1,.,.,.,-95,.,.
Cc1ccc(Cl)cc1N1CCN(C(=O)Cn2ccc3ccccc3c2=O)CC1,.,25µM,.,.,.,.
Cc1ccc(NC(=O)N2CCc3cc(S(=O)(=O)N4CCC(C)CC4)ccc32)cc1,/,/,.,.,/,/
O=C(CN1C(=O)CC(c2ccco2)Sc2ccccc21)NC1CCCCC1 (centres undefined),.,50µM,.,/,.,.
Cc1[nH]n(-c2ccccc2)c(=O)c1Sc1ccc(Cl)cc1,.,.,.,.,.,.
Fc1ccc(C(c2ccc(F)cc2)N2CCN(C/C=C/c3ccccc3)CC2)cc1,/,.,.,-64,/,.
CCc1ccc(NC(=O)c2ccc3[nH]c(C)c(C)c3c2)cc1,/,/,.,.,/,/
CC(C)(C)c1ccc(/C=C/C(=O)Nc2ccc(S(N)(=O)=O)cc2)cc1,/,/,.,/,/,/
CCN(CC)S(=O)(=O)c1ccc(O)c(NC(=O)c2cc(-c3cc(OC)c(OC)c(OC)c3)nc3ccccc23)c1,.,35µM,.,?,?,.
O=C(CCC1N=C2c3ccccc3N=C(SCC(=O)Nc3ccc(F)cc3)N2C1=O)NCc1cccs1 (centres undefined),/,/,.,.,/,/
CC(C)S(=O)(=O)c1oc(-c2cccs2)nc1S(=O)(=O)c1ccc(F)cc1,/,/,.,-79,/,/
O=C(Nc1ccc(F)cc1)c1ccc2c(=O)n(CC3CCCO3)c(=S)[nH]c2c1 (centres undefined),.,?,.,-67.9,?,.
OCc1nc2ccccc2n1Cc1c(F)cccc1Cl,?,.,.,.,.,.
CC(=O)Nc1ccc(S(=O)(=O)N2CCC(C(=O)N[C@@H](C)C(=O)NC3CCCC3)CC2)cc1,.,50.1µM,.,.,.,.
CCOC(=O)c1cc2c(=O)n3ccccc3nc2n(Cc2ccco2)c1=NC(=O)c1ccccc1OCC,.,.,28µM,.,.[15.4 µM],.
Cc1ccc([N+](=O)[O-])cc1N=Nc1c(-c2ccc([N+](=O)[O-])cc2)[nH]n(C(N)=S)c1=O,.,13µM,.,.,.,.
Cc1cc(-c2n[nH]c(=S)o2)c(C)n1-c1ccccc1,.,.,.,.,.,.
COc1ccccc1NC(=O)Cn1cnc2sc(C(=O)Nc3ccc(OC)c(OC)c3)c(C)c2c1=O,.,.,.,-71,.,.
COc1ccc(Cl)cc1NC(=O)NNC(=O)C(=O)Nc1ccc(F)cc1,.,/,/,.,.,/
CC1CCCCCCC1OC(=O)c1ccccc1C(=O)O (centres undefined),.,.,/,.,.,.
CCOc1ccccc1NC(=O)CSc1nnc(CNC(=O)c2cccs2)o1,.,.,.,.,.,.
COc1ccccc1NC(=O)CCCc1nnc2n(C)c(=O)c3sccc3n12,.,.,4.5µM,.,13µM,.
SMILES,a7 integrin act,gsp antag,RXFP1 ag,RXFP1 antag,gsp agonist,ASM inhibitor
CCCn1c(=O)c2sccc2n2c(CCCC(=O)Nc3ccccc3OCC)nnc12,/,/,.,/,/,/
COc1ccc(/C=N/NC(=O)c2cccnc2)cc1COc1ccc([N+](=O)[O-])cc1,.,.,.,-85,.[15.4 µM],.
CCc1cc(=O)oc2c(C)c(OS(C)(=O)=O)ccc12,.,.,/,.,.,.
COc1ccc(/C=N/NC(=O)c2[nH]c3ccc(Cl)cc3c2-c2ccccc2)c(C(=O)O)c1OC,.,.,.,.,.[15.4 µM],14µM
COC(=O)c1c(NS(=O)(=O)c2cccs2)sc2c1CCCC2,.,22µM,.,.,.,.
CCOC(=O)N1CCN(C(=O)c2ccc(Cn3c(=S)[nH]c4cc(OCC)c(OCC)cc4c3=O)cc2)CC1,.,?,.,.,.[15.4 µM],.
CC1CN(c2ccc([N+](=O)[O-])c(NCCOc3ccccc3)c2)CC(C)N1 (centres undefined),.,.,.,.,.,.
Cc1n[nH]c(C)c1S(=O)(=O)N1CCCC(C(=O)N2CCN(c3ccc(Cl)cc3)CC2)C1 (centres undefined),.,35µM,.,.,.,.
Cc1ccc2c(c1)c1c(c(=O)n(-c3ccccc3)c(=O)n1CC(=O)N1CCCC1)n2C,/,/,.,.,/,/
CC(C)CC(=O)N1CCN(Cc2ccc3ccccc3c2)CC1,.,.,.,.,.,.
CCCC(=O)Nc1ccc2c(c1)c1ccccc1n2CC,.,.,.,.,.,.
COc1cccc(-c2nc(CS(=O)(=O)CC(=O)Nc3c(C)cc(C)cc3C)c(C)o2)c1,/,/,.,.,/,/
CCC(C)NC(=O)C(Cc1ccccc1)NS(=O)(=O)c1ccc2c(c1)CCC(=O)N2 (centres undefined),.,.,.,-71,.,.
N#CC1c2ccccc2C=CN1C(=O)N(c1ccccc1)c1ccccc1 (centres undefined),.,.,/,-94,.[15.4 µM],.
Oc1ccc2ccccc2c1CN1CCCC1,.,.,.,.,.[15.4 µM],.
CC(=O)Nc1ccc(NC(=O)CSc2ccc3nnc(-c4cccnc4)n3n2)cc1,?,.,8.9µM,.,?,.
Cc1ccc(C(=O)Nc2ccc3c(c2)C(=O)N(C)C3=O)c(C)c1,.,.,.,/,35µM,.
O=C1NC(=S)S/C1=C/c1ccc(Oc2cnccn2)cc1,.,11µM,.,.,.[15.4 µM],.
CN(C)CCNc1ccc2ncn3c4ccc(O)cc4c(=O)c1c23,.,?,/,.,14µM,.
O=C(CN1C(=O)NC2(CCc3ccccc32)C1=O)NCc1cccc(C(F)(F)F)c1 (centres undefined),.,.,/,.,.,.
O=C(NC1CCC(O)CC1)c1ccc(-c2ccc(Cl)cc2)o1 (centres undefined),.,.,.,.,.[15.4 µM],.
CCCCn1c(=O)[nH]c(=O)c2c1nc(Cn1ncc(Cl)c(Cl)c1=O)n2CCC,.,.,25µM,.,.[15.4 µM],.

# Screening data deposited in PubChem BioAssay by National Center for Advancing Translational Sciences (NCATS).
